Rows were chosen to be rich in hits. Some 15% of all compounds tested hit in one or more screens of this group.
HCMV inh: qHTS Assay for inhibitors of the human cytomegalovirus (HCMV) | HFF cells, HCMV-luciferase reporter, 72 h; hits give low values | activity change, negative = inhibition, % at 57.5 µM | AID 1259415, 2018 | 410,000 compounds, 4.5% hits; in the data active means activity change below about -60%; inconclusive means no clear call, values can overlap the other calls; inactive means above about -39%; further: on the % scale 0 is the no-effect control and ±100 the full control effect
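After 16 h attachment at 37C, HFF cells received test compound and HCMV-luciferase (1 PFU/cell); reporter luminescence read 72 h later, data normalized against buffer-only and known inhibitor Salinomycin.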
Sm TGR inh: qHTS Assay for the Inhibitors of Schistosoma Mansoni Peroxiredoxins; Schistosoma mansoni thioredoxin glutathione reductase (TGR), Q962Y6; purified TGR, DTNB reduction, TNB absorbance 405 nm; Potency, µM (doses to about 114 µM), for inactives: top-dose activity change, negative = inhibition, most hits filed as inhibitors; 360,000 compounds, 3% hits; AID 485364, 2010; further: potency means the concentration at half of the fitted maximal effect; on the % scale 0 is the no-effect control and ±100 the full control effect; nearly all actives have a fitted effect of over 60% in size
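TGR 20 nM + NADPH 100 uM (dispensed conc.), cpd preinc 15 min RT; start with NADPH (500 uM addition) then DTNB (15 mM addition). Kinetic TNB absorbance, 405 nm filter. Four-parameter Hill fit across titration.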
SARS PLP yeast: qHTS of Yeast-based Assay for SARS-CoV PLP; S. cerevisiae expressing SARS-CoV PLpro, growth rescue; Potency, µM (series often up to 32.9 µM), for the others: at the top dose activity, positive = growth rescue, hits mostly activators; 330,000 compounds, 0.19% hits; calls by dose curve; further: potency means the concentration at half of the fitted maximal effect; 0% is about no effect; nearly all actives have a fitted effect of over 55% in size
HCV inhibitor: qHTS Assay for Inhibitors of Hepatitis C Virus (HCV) | Huh7.5.1 HCVcc-Cre infection, luciferase reporter, 44 h | Potency, µM (doses to about 41.8 µM), for inactives: at the top dose activity change, negative = inhibition, hits mostly inhibitors | 340,000 compounds, 3.4% hits | AID 651820, 2012; further: potency means the concentration at half of the fitted maximal effect; on the % scale 0 is the no-effect control and ±100 the full control effect
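HCVcc-Cre virus at an moi near 0.5 was added right after compound to cells cultured 4 h from seeding (1,000 cells/well). Luciferase activity was determined 44 h later, 15 min after substrate addition at RT.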
Pf growth 48h: Primary qHTS for delayed death inhibitors of the malarial parasite plastid, 48 hour incubation; P. falciparum luciferase growth in erythrocytes, 48 h; Potency, µM (highest dose often 28.7 µM), for the others: at the top dose activity change, negative = inhibition, usual class: inhibitors; 310,000 compounds, 5.9% hits; further: potency means the concentration at half of the fitted maximal effect; on the % scale 0 is the no-effect control and ±100 the full control effect
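Luciferase-expressing P. falciparum in infected erythrocytes (2% hematocrit, 0.1% parasitemia final) in RPMI 1640/0.5% Albumax were exposed to compound for 48 hours at 37 C, 5% CO2; growth read as luminescence.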
Pf growth 96h: Primary qHTS for delayed death inhibitors of the malarial parasite plastid, 96 hour incubation; AID 504834, 2011; P. falciparum luciferase reporter growth, 96 h; Potency, µM (doses to about 28.7 µM), without a hit: at the top dose activity change, negative = inhibition, most hits filed as inhibitors; 320,000 compounds, 6.9% hits; further: potency means the concentration at half of the fitted maximal effect; on the % scale 0 is the no-effect control and ±100 the full control effect
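Cell-based qHTS: luciferase-tagged P. falciparum in erythrocytes (2% hematocrit, 0.05% parasitemia final) incubated with compounds for 96 hours, 37 C, 5% CO2; luciferase detection reagent then added and luminescence measured.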
Numbers without * were called inactive; ? = inconclusive; · = no result shown; [ ] = dose if it differs, or a comment. Unless noted, the call rests on the fitted dose curve; in most records, active means well fitted curve in the direction sought with a large enough effect; inconclusive means small, poorly fitted or top-dose-only effect, or another doubt; inactive means no such curve, though single readings can be large; an effect the other way counts as inactive or inconclusive.

SMILES	HCMV inh	Sm TGR inh	SARS PLP yeast	HCV inhibitor	Pf growth 48h	Pf growth 96h
CC(C)c1ccc(NC(=O)C(c2ccccc2)N2CCOCC2)cc1 (stereo unspecified)	-28.0	1.5%	1.4%	7.3%	·	?
O=C(N/N=C/c1ccccn1)c1ccc([N+](=O)[O-])cc1	-22.0	1.0%	2.7%	3.1%	?	8.28µM*
COc1ccc(C(=O)OCC2CC(c3ccccc3)=NO2)cc1OC (stereo unspecified)	3.6	8.9%	-0.1%	?	10.8%	56.9%[5.75 µM]
O=C(NCC(=O)N1CCN(c2ccccc2O)CC1)C1CCCCC1	-0.5	-6.2%	-6.4%	7.3%	?	?
COc1cc(/C=N/NC(=O)c2ccoc2C)ccc1O	39.9	-11.6%	?	-19.5%	74.8%	64.6%
Cn1ncc2c(=O)[nH]nnc21	29.0	·	·	28.8%	·	·
Nc1ccn(C2OC(COC(=O)C34CC5CC(CC(C5)C3)C4)C(O)C2O)c(=O)n1 (stereo unspecified)	-97.3*	·	·	-14.8%	·	·
O=C(CCn1c(=O)c2cccn2c2ccc(F)cc21)NCCc1ccccc1	?	-1.3%	2.4%	10µM*	-8.5%	3.3%
COc1ccccc1NC(=O)CSc1nncs1	4.6	·	-0.5%	21.0%	·	·
CCOc1ccc(OCC(=O)Nc2cc(Cl)ccc2-n2cncn2)cc1	3.3	·	·	·	·	·
Cc1cc(N)c2cc(NC(=O)/C=C/c3ccccc3Cl)ccc2n1	·	-18.1%	-0.1%	11.2µM*	0.465µM*	0.586µM*
CCOCCOC(=O)c1[nH]c2c(c1C)C(=O)CC(c1ccc(N(C)C)cc1)C2 (stereo unspecified)	-24.8	-10.6%	-2.8%	?	?	10.5%
CCc1ccc(C(C)NC(=S)NC2CCCCC2)cc1 (stereo unspecified)	·	-5.1%	?	?	?	61.3%
O=C1C2C(c3cccc(/C=C/c4ccccc4)c3)CC=CC2C(c2ccc3ccccc3c2)N1Cc1ccccc1 (stereo unspecified)	-4.0	-4.9%	1.0%	12.5%	?	?
Cc1ccc2nc(Cl)c(C3CC(c4ccco4)=NN3S(C)(=O)=O)cc2c1 (stereo unspecified)	0.0	14.1µM*	0.4%	-14.6%	?	?
CCCCOc1ccc(CC(=O)NO)cc1	23.4	10.9%	12.4%	?	0.415µM*	0.233µM*
C=CCn1cccc(/C=C/C(=O)c2ccc(C(C)(C)C)cc2)c1=S	8.1	-14.4%	-18.9%	10µM*	?	?
CC1CCN(c2ccc(NC(=O)c3cccc(Cl)c3)cc2C(=O)O)CC1	13.0	-1.4%	·	·	·	·
CCOC(=O)C1=C(C)NC(=O)NC1c1ccc(OC(=O)c2ccco2)cc1 (stereo unspecified)	-1.9	-2.0%	-16.9%	16.6%	9.7%	7.38µM*
Cc1onc(-c2c(Cl)cccc2Cl)c1C(=O)N1CCN(c2ccccc2F)CC1	-24.3	-12.9%	20.0%	?	13.1µM*	?
CN(C(=O)CCN1C(=O)/C(=C/c2ccccc2)SC1=S)C1CCS(=O)(=O)C1 (stereo unspecified)	-11.7	10.7%	0.3%	4.3%	?	2.62µM*
Cc1ccc(NC2=C/C(=N/S(=O)(=O)c3cccs3)c3ccccc3C2=O)cc1C	62.3	-3.4%	-5.2%	7.5%	0.657µM*	10.7%
O=C(N[C@@H]1CC[C@@H](CCn2cc(-c3ccccc3)nn2)O[C@@H]1CO)c1cnccn1	-70.4*	·	·	·	·	·
Cc1ccc(OC2CCN(C(=O)[C@H]3O[C@@H](n4ccc(N)nc4=O)[C@H](O)[C@@H]3O)CC2)cc1	1.5	·	·	·	·	·
COc1ccccc1NC(=O)c1sc2nc(-c3ccco3)ccc2c1N	·	?	-10.8%	6.6%	13.2%	·
SMILES	HCMV inh	Sm TGR inh	SARS PLP yeast	HCV inhibitor	Pf growth 48h	Pf growth 96h
CCOC(=O)c1ccc(C(=O)NNC(=O)C2CC=CCC2)cc1 (stereo unspecified)	-37.2	·	·	10.4%	·	·
CNC(=O)c1c(NC(=O)c2ccc(S(=O)(=O)N3CCCCC3)cc2)sc2c1CCN(C(C)C)C2	-27.2	-18.3%	-3.0%	-14.4%	10.4µM*	8.28µM*
Cc1ccc(N2CS(=O)(=O)/C(=C/N(C)C)C2=O)cc1	44.8	8.6%	1.5%	4.0%	2.62µM*	219.3%
N#CCC(=O)N/N=C/c1cc([N+](=O)[O-])ccc1N1CCCC1	87.2	2.6%	0.1%	-10.5%	?	?
CN(C(=O)CN1C(=O)/C(=C/c2ccc(F)cc2)SC1=S)C1CCS(=O)(=O)C1 (stereo unspecified)	-23.4	11.2%	3.0%	16.9%	-1.0%	19.7%
CC(=O)Nc1ccc(NC(=O)CSc2nnc(-c3ccc4c(c3)OCO4)o2)cc1	0.0	·	-7.3%	-11.1%	·	·
c1ccc2c(c1)CCN(c1nc(CN3CCOCC3)nc3sc4c(c13)CCCC4)C2	9.7	0.1%	-1.4%	?	14.7µM*	?
COc1cc(/C=C/C(=O)O)cc(OC)c1O	?	·	·	-11.0%	·	·
O=C(Nc1ccc(S(=O)(=O)N2CCCCC2)cc1)c1ccc(CN2CCOCC2)cc1	·	3.6%	-10.7%	2.82µM*	?	-23.0%
COc1ccc(S(=O)(=O)Nc2ccc(N3CCOCC3)cc2)cc1	14.6	-16.1%	-1.8%	9.3%	·	15.7%
CC(C)(C)NC(=O)C(c1ccccc1F)n1c(=O)c(-c2ccccc2)nc2ccccc21 (stereo unspecified)	25.6	·	·	·	·	·
CC1CCCCN1C(=O)CSc1nc(C2CC2)nc2ccccc12 (stereo unspecified)	12.4	-2.2%	-2.3%	-8.9%	?	-40.7%
CCOc1ccc2c(c1)c(N=O)c(O)n2C	-34.0	-5.3%	14.3%	-0.6%	1.2%	?
CCC1=C(OC(=O)N(CC)CC)N2C(=O)OC(=NCC3CC3)[C@]2(C)[C@H]2C1=CC[C@H]1C(=O)N(C)C(=O)[C@H]12	-1.3	6.8%	3.7%	-12.4%	8.28µM*	10.4µM*
Cc1cc(C)nc(SCc2cn3ccccc3n2)n1	-60.3*	-6.9%	1.2%	10.0%	20.8%	-3.8%

High-throughput results: PubChem BioAssay, National Center for Advancing Translational Sciences (NCATS)
